From PubChem BioAssay (EPA / NIEHS)
Activity calls are given as the source filed them. Rule for the calls: active = hit-call score of the fitted dose curve at least 0.9, where 1 is the maximum; inactive = score below 0.9.

read-out: Urokinase-type plasminogen activator receptor (uPAR), PLAUR (gene 5329); experiment: BSK_4H_uPAR: BioMAP Diversity Plus: 4H Assay for Urokinase-type plasminogen activator receptor (uPAR) Biomarker Activity (AID 2283030); conditions: primary human endothelial cells (HUVEC); actives raise or lower the signal
Description: BSK_4H is a cell-based, multiplexed-readout assay that uses umbilical vein endothelium, a human vascular primary cell, with measurements taken at 24 hours after chemical dosing in a 96-well plate.BSK_4HAR is an assay component measured in the BSK_4H assay. It measures uPAR antibody related to regulation of gene expression using ELISA technology.Data from the assay component BSK_4HAR was analyzed into 1 assay endpoint. This assay endpoint, BSK_4HAR, was analyzed with bidirectional fitting relative to DMSO as the negative control and baseline of activity. Using a type of binding reporter, gain or loss-of-signal activity can be used to understand changes in the signaling as they relate to the gene PLAUR. Furthermore, this assay endpoint can be referred to as a primary readout, because this assay has produced multiple assay endpoints where this one serves a signaling function. To generalize the intended target to other relatable targets, this assay endpoint is annotated to the cytokine intended target family, where the subfamily is plasmogen activator.
The levels of cell surface (or secreted, indicated by the prefix "s") biomarker endpoints were measured by ELISA. Overt cytotoxicity to cells in confluent adherent cultures (all systems other than the BT system) was assessed by measuring total protein levels using sulforhodamine B (SRB) staining in parallel cultures at the time of biomarker measurements, indicated as SRB endpoints. For proliferation assays for adherent cell types, individual cell types are cultured at sub-confluence and relative cell numbers quantified by SRB staining at time points optimized for each system (48 h: 3C and CASM3C systems; 72 h: BT and HDF3CGF systems; 96 h: SAg system). SRB was performed by staining cells with 0.1% SRB after fixation with 10% TCA and reading wells at 560 nm.Viability and proliferation of PBMC (T cells) was quantified by Alamar Blue reduction for the SAg and BT systems. For PBMC viability (referred to as PBMC Cytotoxicity within the assay endpoint names), cells were plated (75,000/well in a 96-well plate) and then chemical samples added for 1 h before addition of activators, SEB and TSST-1 (20 ng/mL final concentration each). Cells were incubated for 90 h. Then, Alamar Blue (20 uL/well) (Invitrogen, Cat DAL1100) was added for 6 h, and the plates were read with a fluorescence microplate reader at 546/580 nm (excitation/emission). For PBMC proliferation, cells were plated and activated as above but incubated for only 16 h prior to addition of Alamar Blue. Plates were read after 6 h.

For `Nc1c(Cl)cc([N+](=O)[O-])cc1Cl`, which outcome is on record?
The outcome was “inactive”.

For `CON=C(C(=O)OC)c1ccccc1CON=C(C)c1cccc(C(F)(F)F)c1`, which outcome is on record?
Its outcome is “inactive”.

Which outcome does the source give for `CCOP(=O)(NC(C)C)Oc1ccc(SC)c(C)c1` (stereo not given) here?
The outcome was “inactive”.

For `CSC1=N[C@@](C)(c2ccccc2)C(=O)N1Nc1ccccc1`, which outcome is on record?
Its outcome is “inactive”.

Which outcome does the source give for `Cc1nn(-c2cc(NS(C)(=O)=O)c(Cl)cc2Cl)c(=O)n1C(F)F` here?
Its outcome is “inactive”.

Which outcome does the source give for `CCOP(=S)(OCC)Oc1cc(C)nc(C(C)C)n1` here?
Its outcome is “inactive”.

How did the outcome turn out when `CCNc1nc(Cl)nc(NC(C)(C)C#N)n1` was run?
Its outcome is “inactive”.

For `CCOP(=S)(Oc1cnc(C(C)(C)C)nc1)OC(C)C` (stereo not given), which outcome is on record?
The outcome was “inactive”.

With `FC(F)C(F)(F)OCC(Cn1cncn1)c1ccc(Cl)cc1Cl` (stereo not given) as the compound, how does the AC50 read?
Its AC50 is 31.7 µM (active).

`CNC(=O)Oc1cccc2c1OC(C)(C)O2` was tested. Which outcome did it give?
Its outcome is “inactive”.

How did the outcome turn out when `CCCCN(CC)c1c([N+](=O)[O-])cc(C(F)(F)F)cc1[N+](=O)[O-]` was run?
Its outcome is “inactive”.

Which outcome does the source give for `Cc1cc(C2CC2)nc(Nc2ccccc2)n1` here?
The outcome was “inactive”.

For `CN(C)NC(=O)CCC(=O)O`, which outcome is on record?
Its outcome is “inactive”.

How did the outcome turn out when `CCCSP(=O)(OCC)Oc1ccc(Br)cc1Cl` (stereo not given) was run?
Its outcome is “inactive”.

For `COc1cccc(C(=O)NN(C(=O)c2cc(C)cc(C)c2)C(C)(C)C)c1C`, which outcome is on record?
The outcome was “inactive”.

Which outcome does the source give for `CN(C)[C@@H]1C(=O)C(C(N)=O)=C(O)[C@@]2(O)C(=O)C3=C(O)c4c(O)cccc4[C@@](C)(O)[C@H]3[C@H](O)[C@@H]12` here?
The outcome was “inactive”.

For `CSc1nnc(C(C)(C)C)c(=O)n1N`, which outcome is on record?
The outcome was “inactive”.

How did the outcome turn out when `CCOP(=O)(OCC)Oc1cc(C)nc(C(C)C)n1` was run?
The outcome was “inactive”.

`CCc1cccc(C)c1N(C(=O)CCl)C(C)COC` (stereo not given) was tested. Which outcome did it give?
The outcome was “inactive”.

How did the outcome turn out when `CCOP(=S)(OCC)Oc1ccc([N+](=O)[O-])cc1` was run?
Its outcome is “inactive”.

`CCOP(=O)(SC(C)CC)N1CCSC1=O` (stereo not given) was tested. Which outcome did it give?
Its outcome is “inactive”.

How did the outcome turn out when `CCCCOC(=O)[C@@H](C)Oc1ccc(Oc2ccc(C#N)cc2F)cc1` was run?
Its outcome is “inactive”.

How did the outcome turn out when `O=c1ccc(=O)[nH][nH]1` was run?
Its outcome is “inactive”.

Which outcome does the source give for `CN(C)C(=O)Nc1cccc(C(F)(F)F)c1` here?
The outcome was “inactive”.

For `C=C(C)[C@H]1Cc2c(ccc3c2O[C@@H]2COc4cc(OC)c(OC)cc4[C@@H]2C3=O)O1`, which AC50 is on record?
Its AC50 is 4.41 µM (active).

For `CCCCSP(=O)(SCCCC)SCCCC`, which outcome is on record?
The outcome was “inactive”.

`CCOP(=S)(OCC)SCCSCC` was tested. Which outcome did it give?
Its outcome is “inactive”.

For `CCOP(=S)(OCC)Oc1ccc2c(C)c(Cl)c(=O)oc2c1`, which outcome is on record?
The outcome was “inactive”.

For `CC(=NC#N)N(C)Cc1ccc(Cl)nc1`, which outcome is on record?
The outcome was “inactive”.

For `S=C1NCCN1`, which outcome is on record?
The outcome was “inactive”.

With `COP(=O)(OC)SCn1c(=O)oc2cc(Cl)cnc21` as the compound, how does the outcome read?
Its outcome is “inactive”.

For `CCCCOC(=O)c1ccccc1C(=O)O`, which outcome is on record?
Its outcome is “inactive”.

With `CN1COCN(Cc2cnc(Cl)s2)C1=N[N+](=O)[O-]` as the compound, how does the outcome read?
Its outcome is “inactive”.

`COc1cc(OC)nc(Sc2cccc(Cl)c2C(=O)O)n1` was tested. Which outcome did it give?
The outcome was “inactive”.

How did the outcome turn out when `CC1=NNC(=O)N(/N=C/c2cccnc2)C1` was run?
The outcome was “inactive”.

For `O=C(O)c1cc(Oc2ccc(C(F)(F)F)cc2Cl)ccc1[N+](=O)[O-]`, which outcome is on record?
Its outcome is “inactive”.

Which outcome does the source give for `COc1ccc(C(=CC(=O)N2CCOCC2)c2ccc(Cl)cc2)cc1OC` here?
Its outcome is “inactive”.

Which outcome does the source give for `CCc1cnc(C2=NC(C)(C(C)C)C(=O)N2)c(C(=O)O)c1` (stereo not given) here?
Its outcome is “inactive”.

`CC(C1CC1)C(O)(Cn1cncn1)c1ccc(Cl)cc1` (stereo not given) was tested. Which outcome did it give?
The outcome was “inactive”.

`CCc1cccc(CC)c1N(COC)C(=O)CCl` was tested. Which outcome did it give?
Its outcome is “inactive”.
